According to PubChem BioAssay:
Activity calls are given as the source filed them.

Columns and labels:
[1] = system: PRMT1 (protein arginine N-methyltransferase 1); test: small molecules binding arginine methyltransferase PRMT1 – biochemical, small-molecule microarray, 635 nm fluorescence, primary screen (AID 1088); settings: higher = more signal;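 note: binding of Prmt1 protein to compounds spotted on small-molecule microarray slides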
[2] = growth effects on S. cerevisiae YJM789 – YJM789 clinical isolate, OD600, 24 h, basal, primary screen (AID 1089); settings: higher = more signal, called active from +8 up or from −8 down;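 note: growth of clinical yeast isolate S. cerevisiae YJM 789 seeded 1000 cells per well; test concentration not given here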
[3] = S. pombe growth modifiers, basal conditions – strain 972, OD600, 24 h, no modulator, primary screen (AID 1090);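 note: basal condition with compound alone and no growth modifier present; test concentration not given here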; settings: S. pombe 972 growth, higher = more signal, called active from +8 up or from −8 down
[4] = budding yeast growth modifiers under rapamycin – strain BY4716, OD600, 96 h, primary screen (AID 1091); note: test concentration not given here; settings: S. cerevisiae BY4716 + rapamycin, higher = more signal, called active from +8 up or from −8 down
[5] = biological target: Torsin-1A-interacting protein 2 (Homo sapiens) (UniProt Q8NFQ8); test: small molecules binding lysate-expressed LULL1 – cell lysate, human LULL1 lysate, 635/667 nm fluorescence, primary screen (AID 1092); settings: small-molecule microarray, hLULL1 lysate binding, 635 nm fluorescence; higher = more signal;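 note: probe is lysate of COS7 cells overexpressing human LULL1; score merges per-feature 667 nm fluorescence with signal-to-noise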
[6] = optical density change of DRC41 E. coli – strain DRC41, OD650, 24 h, E. coli filamentation project, primary screen (AID 1093);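 note: MC1000 strain lacking acrAB efflux and sulA so SOS filamentation is blocked; test concentration not given here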; settings: E. coli DRC41 growth, higher = more signal, called active from +8 up or from −8 down
[7] = probe aLefty2 binding to arrayed compounds – biochemical, biotinylated probe, 635/667 nm fluorescence, primary screen (AID 1094); settings: small-molecule microarray, higher = more signal;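 note: score merges spot fluorescence near 667 nm with spot signal-to-noise ratio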
[8] = system: Noggin (protein binding on small-molecule microarray); test: small molecules binding Noggin protein – biochemical, 635/667 nm fluorescence, primary screen (AID 1095); settings: 635 nm fluorescence, higher = more signal;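 note: score merges 667 nm feature fluorescence with signal to noise over triplicate slides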
[9] = biological target: Neurogenic locus notch homolog protein 3 (Homo sapiens) (UniProt Q9UM47); test: small molecules binding NOTCH3 protein – biochemical, 635/667 nm fluorescence, primary screen (AID 1096); settings: small-molecule microarray, 635 nm fluorescence, higher = more signal
[10] = probe aEGFR binding to arrayed compounds – biochemical, biotinylated probe, 635/667 nm fluorescence, primary screen (AID 1097); settings: small-molecule microarray, higher = more signal;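 note: probe is a biotinylated anti-EGFR antibody binding compounds printed on slides; score combines fluorescence near 667 nm and signal to noise of each spot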
[11] = system: Plasmodium falciparum Sir2 (PF13_0152, Sir2A); test: Plasmodium falciparum Sir2A binding compounds – biochemical, small-molecule microarray, 635 nm fluorescence, primary screen (AID 1098); settings: fluorescence 635 nm, higher = more signal;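 note: score merges spot fluorescence intensity with its signal-to-noise ratio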
[12] = probe aDKK1 binding to arrayed compounds – biochemical, biotinylated probe, 635/667 nm fluorescence, primary screen (AID 1099); settings: small-molecule microarray, higher = more signal;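 note: score merges 667nm spot fluorescence with signal to noise across triplicate slides; reference of the scale not given here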
[13] = probe aCHRDL2 binding to arrayed compounds – biochemical, biotinylated probe, 635/667 nm fluorescence, primary screen (AID 1100); settings: small-molecule microarray, higher = more signal
[14] = change in splice reporter luminescence, either direction, cell-based, HEK293, spliceosome inhibition project, primary screen (AID 1101); settings: HEK293 splicing luciferase reporter, 24 h, higher = more signal, called active from +8 up or from −8 down;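 note: HEK293 cells carrying a splicing-competent luciferase reporter gene; test concentration not given here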
[15] = biological target: Fibroblast growth factor 10 (Homo sapiens) (UniProt O15520); test: compounds binding fibroblast growth factor 10 – biochemical, small-molecule microarray, 635 nm fluorescence, primary screen (AID 1102); settings: FGF10 binding, fluorescence 635 nm, higher = more signal
[16] = system: glycogen synthase kinase-3 (GSK3A per assay name; protocol says GSK3B); test: compounds binding glycogen synthase kinase-3 – biochemical, small-molecule microarray, 635 nm fluorescence, GSK3A, primary screen (AID 1103); settings: fluorescence 635 nm, higher = more signal; note: the record names both GSK3A and GSK3B
[17] = biological target: Epidermal growth factor receptor (Homo sapiens) (UniProt P00533); test: compounds binding epidermal growth factor receptor – biochemical, small-molecule microarray, 635 nm fluorescence, primary screen (AID 1104); settings: EGFR binding, higher = more signal;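 note: score merges 667 nm emission intensity with spot signal to noise over triplicate slides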
[18] = biological target: Follistatin-related protein 3 (Homo sapiens) (UniProt O95633); test: compounds binding follistatin-related protein 3 – biochemical, small-molecule microarray, 635 nm fluorescence, primary screen (AID 1105); settings: FSTL3 binding, higher = more signal;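 note: score merges emission near 667 nm and signal to noise per printed spot across three slides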
[19] = biological target: Dickkopf-related protein 1 (Homo sapiens) (UniProt O94907); test: small molecules binding DKK1 protein – biochemical, small-molecule microarray, 635 nm fluorescence scan, primary screen (AID 1106); settings: higher = more signal;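 note: score merges emission near 667 nm with signal to noise over three replicate slides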
[20] = system: Inhibin beta A chain (activin A); test: small molecules binding activin A – biochemical, small-molecule microarray, 635 nm fluorescence scan, primary screen (AID 1107); settings: INHBA, higher = more signal;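 note: mouse activin A protein probed at 4.33 µg/mL on printed slides; score merges bound-protein fluorescence near 667 nm with spot signal-to-noise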

Chain of Torsin-1A-interacting protein 2 (Homo sapiens) (Q8NFQ8 whole entry, looked up): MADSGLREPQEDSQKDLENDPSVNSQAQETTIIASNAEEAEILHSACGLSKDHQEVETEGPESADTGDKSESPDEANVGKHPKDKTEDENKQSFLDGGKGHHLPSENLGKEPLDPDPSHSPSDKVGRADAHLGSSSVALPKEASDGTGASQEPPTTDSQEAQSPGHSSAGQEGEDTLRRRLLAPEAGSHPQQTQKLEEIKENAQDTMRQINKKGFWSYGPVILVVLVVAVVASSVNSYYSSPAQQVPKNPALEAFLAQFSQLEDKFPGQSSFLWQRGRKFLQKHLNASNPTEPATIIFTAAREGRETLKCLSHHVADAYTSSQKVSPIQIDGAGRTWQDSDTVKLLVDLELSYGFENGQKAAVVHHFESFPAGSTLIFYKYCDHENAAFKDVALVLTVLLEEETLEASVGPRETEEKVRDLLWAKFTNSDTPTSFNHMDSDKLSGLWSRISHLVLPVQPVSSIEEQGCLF
Chain of Dickkopf-related protein 1 (Homo sapiens) (O94907 whole entry, looked up): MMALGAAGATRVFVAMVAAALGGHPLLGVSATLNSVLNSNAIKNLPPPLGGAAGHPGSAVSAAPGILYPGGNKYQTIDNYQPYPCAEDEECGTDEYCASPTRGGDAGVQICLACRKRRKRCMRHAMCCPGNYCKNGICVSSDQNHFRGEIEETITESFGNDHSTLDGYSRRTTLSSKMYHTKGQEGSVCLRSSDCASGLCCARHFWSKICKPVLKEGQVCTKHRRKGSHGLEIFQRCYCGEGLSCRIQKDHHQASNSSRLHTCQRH
Chain of Neurogenic locus notch homolog protein 3 (Homo sapiens) (Q9UM47 whole entry, looked up): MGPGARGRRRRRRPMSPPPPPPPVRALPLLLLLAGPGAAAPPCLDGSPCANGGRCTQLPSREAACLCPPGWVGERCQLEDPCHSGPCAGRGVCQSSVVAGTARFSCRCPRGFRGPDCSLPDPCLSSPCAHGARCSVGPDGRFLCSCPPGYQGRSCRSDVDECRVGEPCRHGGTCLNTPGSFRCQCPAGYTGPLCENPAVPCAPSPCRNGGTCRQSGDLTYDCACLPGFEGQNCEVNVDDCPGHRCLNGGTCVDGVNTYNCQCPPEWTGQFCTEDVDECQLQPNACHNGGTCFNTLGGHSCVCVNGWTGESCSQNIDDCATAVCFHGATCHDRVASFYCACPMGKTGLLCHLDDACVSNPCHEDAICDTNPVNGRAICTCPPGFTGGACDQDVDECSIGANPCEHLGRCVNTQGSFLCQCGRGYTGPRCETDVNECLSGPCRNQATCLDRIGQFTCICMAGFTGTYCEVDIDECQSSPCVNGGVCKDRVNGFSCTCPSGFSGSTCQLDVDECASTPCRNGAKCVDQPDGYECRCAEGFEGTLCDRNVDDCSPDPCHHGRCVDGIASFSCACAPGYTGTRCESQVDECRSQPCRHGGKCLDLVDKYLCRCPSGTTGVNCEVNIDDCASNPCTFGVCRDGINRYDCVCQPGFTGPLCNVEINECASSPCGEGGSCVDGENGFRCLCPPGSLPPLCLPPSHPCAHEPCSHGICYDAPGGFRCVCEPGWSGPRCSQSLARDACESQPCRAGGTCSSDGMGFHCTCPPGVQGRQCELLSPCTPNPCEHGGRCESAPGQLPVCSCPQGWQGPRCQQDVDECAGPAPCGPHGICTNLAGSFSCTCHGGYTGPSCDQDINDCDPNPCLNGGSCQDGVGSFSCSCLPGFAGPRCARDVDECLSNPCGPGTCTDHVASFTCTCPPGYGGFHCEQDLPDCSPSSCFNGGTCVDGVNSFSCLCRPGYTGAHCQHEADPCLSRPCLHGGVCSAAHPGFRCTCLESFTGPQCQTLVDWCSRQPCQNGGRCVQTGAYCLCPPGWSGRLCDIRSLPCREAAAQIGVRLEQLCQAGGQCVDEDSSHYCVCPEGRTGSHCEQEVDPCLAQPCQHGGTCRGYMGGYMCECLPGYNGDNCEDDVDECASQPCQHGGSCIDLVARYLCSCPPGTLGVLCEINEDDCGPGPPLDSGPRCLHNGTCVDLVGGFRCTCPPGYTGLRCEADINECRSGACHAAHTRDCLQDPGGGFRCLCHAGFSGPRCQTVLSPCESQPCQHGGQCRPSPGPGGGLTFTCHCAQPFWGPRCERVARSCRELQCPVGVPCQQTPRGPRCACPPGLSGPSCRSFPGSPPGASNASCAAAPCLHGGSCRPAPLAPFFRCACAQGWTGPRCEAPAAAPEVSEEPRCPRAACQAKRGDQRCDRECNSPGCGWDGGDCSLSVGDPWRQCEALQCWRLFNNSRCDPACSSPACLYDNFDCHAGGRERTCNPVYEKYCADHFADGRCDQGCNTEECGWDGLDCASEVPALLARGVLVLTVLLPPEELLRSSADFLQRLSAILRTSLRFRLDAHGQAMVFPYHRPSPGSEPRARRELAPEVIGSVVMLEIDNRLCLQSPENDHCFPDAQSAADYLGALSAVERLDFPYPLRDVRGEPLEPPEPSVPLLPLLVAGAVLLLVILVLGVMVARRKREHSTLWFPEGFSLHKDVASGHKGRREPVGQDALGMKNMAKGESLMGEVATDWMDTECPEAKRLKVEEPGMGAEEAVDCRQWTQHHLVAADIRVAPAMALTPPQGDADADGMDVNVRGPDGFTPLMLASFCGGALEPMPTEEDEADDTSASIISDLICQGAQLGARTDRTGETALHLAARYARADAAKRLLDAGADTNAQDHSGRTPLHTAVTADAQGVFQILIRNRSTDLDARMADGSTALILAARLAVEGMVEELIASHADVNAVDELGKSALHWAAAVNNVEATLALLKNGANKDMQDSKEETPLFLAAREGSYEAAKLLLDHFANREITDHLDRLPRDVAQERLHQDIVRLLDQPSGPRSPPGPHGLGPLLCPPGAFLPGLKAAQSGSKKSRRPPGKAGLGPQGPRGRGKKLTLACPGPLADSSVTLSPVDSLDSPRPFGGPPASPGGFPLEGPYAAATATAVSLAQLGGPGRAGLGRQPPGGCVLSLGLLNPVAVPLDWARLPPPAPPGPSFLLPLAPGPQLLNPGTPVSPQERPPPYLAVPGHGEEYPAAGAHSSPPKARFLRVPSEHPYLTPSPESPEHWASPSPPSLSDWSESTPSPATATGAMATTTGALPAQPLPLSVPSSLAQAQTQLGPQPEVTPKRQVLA
Chain of Follistatin-related protein 3 (Homo sapiens) (O95633 whole entry, looked up): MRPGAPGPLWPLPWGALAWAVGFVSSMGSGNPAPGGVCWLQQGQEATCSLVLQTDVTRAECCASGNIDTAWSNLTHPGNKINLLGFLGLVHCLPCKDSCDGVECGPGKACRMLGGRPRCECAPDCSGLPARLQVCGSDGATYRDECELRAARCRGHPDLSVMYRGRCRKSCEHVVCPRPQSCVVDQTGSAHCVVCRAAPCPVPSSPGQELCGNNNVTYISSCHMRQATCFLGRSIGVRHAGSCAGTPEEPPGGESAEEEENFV
Chain of Epidermal growth factor receptor (Homo sapiens) (P00533 whole entry, looked up): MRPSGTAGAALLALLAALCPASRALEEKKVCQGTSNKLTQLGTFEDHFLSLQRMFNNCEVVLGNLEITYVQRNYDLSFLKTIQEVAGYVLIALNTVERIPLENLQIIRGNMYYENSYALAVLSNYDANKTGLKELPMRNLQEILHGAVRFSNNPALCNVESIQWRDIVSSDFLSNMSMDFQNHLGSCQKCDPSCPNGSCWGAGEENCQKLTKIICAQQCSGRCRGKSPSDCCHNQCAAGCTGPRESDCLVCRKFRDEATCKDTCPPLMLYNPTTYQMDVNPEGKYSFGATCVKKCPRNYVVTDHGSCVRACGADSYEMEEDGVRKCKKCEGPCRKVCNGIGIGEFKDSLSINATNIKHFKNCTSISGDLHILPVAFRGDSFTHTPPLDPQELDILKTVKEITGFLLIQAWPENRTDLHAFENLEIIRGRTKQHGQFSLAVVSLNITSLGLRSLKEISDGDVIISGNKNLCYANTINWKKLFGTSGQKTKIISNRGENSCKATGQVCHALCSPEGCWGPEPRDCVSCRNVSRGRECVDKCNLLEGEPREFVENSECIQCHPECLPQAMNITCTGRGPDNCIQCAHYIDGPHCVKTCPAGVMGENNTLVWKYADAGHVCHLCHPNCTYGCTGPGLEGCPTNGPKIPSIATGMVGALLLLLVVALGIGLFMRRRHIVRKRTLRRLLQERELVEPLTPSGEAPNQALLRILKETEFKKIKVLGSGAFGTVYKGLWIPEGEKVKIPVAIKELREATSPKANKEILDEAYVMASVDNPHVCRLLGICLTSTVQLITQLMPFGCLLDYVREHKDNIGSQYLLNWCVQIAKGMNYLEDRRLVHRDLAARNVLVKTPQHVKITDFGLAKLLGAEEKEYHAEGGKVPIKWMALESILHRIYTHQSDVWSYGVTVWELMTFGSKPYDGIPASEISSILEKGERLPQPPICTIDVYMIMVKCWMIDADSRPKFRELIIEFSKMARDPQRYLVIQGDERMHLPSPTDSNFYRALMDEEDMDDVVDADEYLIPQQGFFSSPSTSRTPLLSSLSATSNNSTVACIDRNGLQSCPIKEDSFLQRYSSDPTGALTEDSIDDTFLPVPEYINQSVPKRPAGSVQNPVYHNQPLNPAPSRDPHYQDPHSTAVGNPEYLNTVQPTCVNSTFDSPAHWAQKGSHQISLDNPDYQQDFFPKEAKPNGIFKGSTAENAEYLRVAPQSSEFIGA
Chain of Fibroblast growth factor 10 (Homo sapiens) (O15520 whole entry, looked up): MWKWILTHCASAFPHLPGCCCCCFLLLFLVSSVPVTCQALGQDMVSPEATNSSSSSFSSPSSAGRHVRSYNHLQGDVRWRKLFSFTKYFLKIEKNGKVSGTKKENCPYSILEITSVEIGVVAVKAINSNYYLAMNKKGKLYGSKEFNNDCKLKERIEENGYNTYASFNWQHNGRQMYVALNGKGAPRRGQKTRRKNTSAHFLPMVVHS

Row | SMILES | composite z-score [1] | z-score [2] | z-score [3] | z-score [4] | composite z-score [5] | z-score [6] | composite z-score [7] | composite z-score [8] | composite z-score [9] | composite z-score [10] | composite z-score [11] | composite z-score [12] | composite z-score [13] | z-score [14] | composite z-score [15] | composite z-score [16] | composite z-score [17] | composite z-score [18] | composite z-score [19] | composite z-score [20]
1 | COc1ccc(CCNC(=O)[C@@]2(c3ccc([N+](=O)[O-])cc3)CC(=O)N(C3CCCCC3)[C@@H]2c2ccc(CO)cc2)cc1 | 1.29 | 0.812 (inactive) | -0.501 (inactive) | 0.361 (inactive) | 2.75 | 1.3 (inactive) | 0.157 | -0.23 | 0.627 | -0.0452 | 0.54 | 0.701 | 0.806 | -0.134 (inactive) | 0.525 | 1 | -0.155 | 0.211 | 0.214 | 0.249
2 | [N-]=[N+]=Nc1ccccc1C[C@@]1(C(=O)N2CCOCC2)N=C(c2ccc(OCCCO)cc2)O[C@@H]1c1ccccc1 | 1.54 | -1.41 (inactive) | -2.77 (inactive) | 0.0666 (inactive) | 3.38 | 0.568 (inactive) | 0.0946 | 0.955 | 1.11 | 0.778 | 0.816 | 1.46 | 0.59 | -0.818 (inactive) | 1.36 | 1.31 | 0.577 | 1.25 | -0.0771 | -0.431
3 | C=CCOC(=O)[C@@H]1[C@H]2C(=O)O[C@H](c3ccccc3)[C@H](c3ccccc3)N2[C@H](c2ccc(OCCOC(=O)[C@@H]3C[C@@H]4C(=O)N[C@@H](CCCC[N+](C)(C)C)C(=O)N4[C@@H]3c3ccc(O)cc3)cc2)[C@@]12C(=O)Nc1ccc(I)cc12 | 1.53 | 0.954 (inactive) | -1.48 (inactive) | 1.02 (inactive) | 2.21 | -0.0235 (inactive) | -0.103 | 0.989 | 1.07 | -0.0006 | 0.822 | -0.178 | -0.18 | 0.527 (inactive) | 1.18 | 1.24 | 0.49 | 1.41 | 0.776 | 0.192
4 | CC1CC/C=C\[C@H]2OC34C=CCN(C(C)(C)C)C(=O)[C@H]3N(CCCCCO)C(=O)[C@@H]4C2C(=O)O1 (stereo not given in full) | -0.187 | -0.0244 (inactive) | 0.531 (inactive) | -0.615 (inactive) | -0.0626 | -0.129 (inactive) | -0.261 | -0.673 | -0.284 | -0.262 | 0.261 | -0.27 | 0.2 | -0.0565 (inactive) | -0.899 | -0.696 | -1.08 | -0.852 | -1.16 | 0.0607
5 | CCCC=C(CCC)[C@@H](NC(=O)c1cccs1)c1ccc(C(=O)OC)cc1 | -1.88 | -0.0214 (inactive) | 0.598 (inactive) | -0.0964 (inactive) | 0.905 | -0.0658 (inactive) | 1.18 | 0.542 | 0.587 | 0.925 | 0.366 | 1.96 | 0.824 | -0.571 (inactive) | 1.31 | 0.625 | 0.782 | 0.89 | 0.473 | -0.032
